# Assay results published in PubChem BioAssay (Tox21).
# Several values for one entry are separate records, joined by “and”; a condition that tells them apart may be missing. Equal entries are not always repeated. Results filed as inconclusive are left out. Entries that show only a call come without a potency. Some structures have more than one record in an assay (separate samples or runs), and their calls can disagree. Activity calls are given as the source filed them. Calls follow the shape of the dose curve; as a rule, active = well fitted cell-killing curve with a large enough effect in the repeat runs; inconclusive = weak or mixed curves, or effect the other way; inactive = flat fitted curve, though single readings scatter.
# Test: qHTS assay to identify small molecule agonists of the TGF-beta/Smad signaling pathway - cell viability counter screen (AID 1346829); also: nearly all actives have a fitted effect of over 45% in size; as to activity change, negative = cytotoxicity: top concentration of the series differs between compounds
# Details: SBE-bla HEK293T viability, CellTiter-Glo luminescence, 5 h; series mostly up to 76.8 µM; activity change, negative = cytotoxicity: at the top concentration
# In short: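 Luminescence from CellTiter-Glo, read after a 30 min room-temperature incubation, gives cell viability of SBE-bla HEK 293T cells treated 5 hr with compounds at 37 C.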
# Potency is read from the fitted curve at half-maximal effect.
SMILES,Potency,"activity change, negative = cytotoxicity"
O=C(Nc1ccc(Br)cc1)c1cc(Br)cc(Br)c1O,24.5 µM (active) and 43.6 µM (active) and 23.9 µM (active),–
C[C@]12CCC(=O)C(O)=C1CC[C@@H]1[C@@H]2CC[C@]2(C)C(=O)CC[C@@H]12,inactive,–
CCOCN(C(=O)CCl)c1c(C)cccc1CC,inactive,–
CCOC(=S)S,inactive,–
Brc1ccc(Oc2cc(Br)c(Br)cc2Br)c(Br)c1,–,-18.9% (inactive)
O=C(O)CC[N+](=O)[O-],inactive,–
C=C(C)[C@H]1Cc2c(ccc3c2O[C@@H]2COc4cc(OC)c(OC)cc4[C@@H]2C3=O)O1,inactive,–
CNC(=O)Oc1cccc2c1OC(C)(C)O2,inactive,–
COP(=S)(OC)Oc1ccc([N+](=O)[O-])cc1,inactive,–
Cc1cc(Cl)ccc1OCCCC(=O)O,inactive,–
CCC(CC)Nc1c([N+](=O)[O-])cc(C)c(C)c1[N+](=O)[O-],inactive,–
CCCCOCCOP(=O)(OCCOCCCC)OCCOCCCC,inactive,–
CC(C)=CC1C(C(=O)OCc2coc(Cc3ccccc3)c2)C1(C)C (stereo not drawn),inactive,–
O=S(=O)(Oc1ccc(Cl)cc1)c1ccc(Cl)cc1,inactive,–
CCc1cccc(CC)c1N(COC)C(=O)CCl,inactive,–
NC(=S)Nc1ccccc1,inactive,–
Cc1ccc(N)c(N)c1,inactive,–
O=[N+]([O-])c1c(Cl)c(Cl)c(Cl)c(Cl)c1Cl,inactive,–
O=P(Oc1ccccc1)(Oc1ccccc1)Oc1ccccc1,–,-1.3% (inactive)

SMILES,Potency,"activity change, negative = cytotoxicity"
CCC(C)c1ccc(O)cc1 (stereo not drawn),inactive,–
N#Cc1cc(Br)c(O)c(Br)c1,inactive,–
Oc1cc(Cl)ccc1Oc1ccc(Cl)cc1Cl,39.8 µM (active) and inactive,–
C[C@]12CCC(=O)C[C@@H]1CC[C@@H]1[C@@H]2CC[C@]2(C)[C@@H](O)CC[C@@H]12,inactive,–
CCN(CC)N=O,inactive,–
Nc1ccc(-c2ccccc2)cc1,inactive,–
CCN(CC)C(=O)SCc1ccc(Cl)cc1,inactive,–
CN(C)c1ccc(C(=O)c2ccc(N(C)C)cc2)cc1,inactive,–
CCCCCCCCC(=O)NCc1ccc(O)c(OC)c1,inactive,–
O=c1oc2ccccc2c(O)c1C(CC(O)c1ccc(-c2ccc(Br)cc2)cc1)c1ccccc1 (stereo not drawn),inactive,–
Nc1c(Cl)cc([N+](=O)[O-])cc1Cl,inactive,–
Nc1ccc(-c2ccc(N)c(N)c2)cc1N,inactive,–
Clc1nc(Cl)nc(Cl)n1,inactive,–
C=CCN(CC=C)C(=O)C(Cl)Cl,inactive,–
CC(C)(C)c1ccccc1O,inactive,–
CC(C)(OOC(C)(C)c1ccccc1)c1ccccc1,inactive,–
CCC(C)(c1ccc(O)cc1)c1ccc(O)cc1,inactive,–
CCCCCCOC(=O)c1ccccc1C(=O)OCCCCCC,inactive,–
CCCCC(CC)COC(=O)Cl (stereo not drawn),inactive,–
